{"source": "PubChem BioAssay AID2314", "about": "(National Center for Advancing Translational Sciences (NCATS), 2010)", "note": "The whole screen tested about 300,000 compounds, of which about 37,000 (12%) were called active. This is one part of a sample in which actives are shown more often than they occur. Values without a mark were called inactive. Cut-off read from the data, not from the text of the source: active = max response mostly above about 13% (no sharp cut-off); inactive = mostly below about 14%."}
{"assay": "Cycloheximide Counterscreen for Small Molecule Inhibitors of Shiga Toxin; note: read at 38.3 µM for the half of the compounds with a filed dose; 0% is about no effect", "settings": "cell reporter, cycloheximide protein synthesis inhibition counterscreen; hits give high values"}
{"smiles": "COc1ccc(CCNc2ncnc3c2nnn3Cc2ccccc2)cc1", "max response": "-1.82%"}
{"smiles": "Cc1cc(C)c(S(=O)(=O)N(C)CC(=O)NCC2CCCO2)c(C)c1", "note": "(stereo not given)", "max response": "-2.82%"}
{"smiles": "COc1ccc(-c2n[nH]c3c2CN(C(=O)c2ccc(F)cc2)CC3)cc1", "max response": "9.17%"}
{"smiles": "COc1ccc(N(CC(=O)NC2CCCCC2)S(=O)(=O)c2c(C)[nH]c(=O)[nH]c2=O)cc1", "max response": "-1.68%"}
{"smiles": "COc1ccc2nc(Nc3nc4cc5c(cc4s3)OCCO5)sc2c1", "max response": "33.1% (active)"}
{"smiles": "Brc1cccc(-c2nnc3n2CCC3)c1", "max response": "-1.45%"}
{"smiles": "O=C(N/N=C/c1ccc([N+](=O)[O-])cc1)C(=O)N1CCCC1", "max response": "-0.79%"}
{"smiles": "COc1cccc(N(C(=O)c2snc(C(N)=O)c2N)C(C(=O)NCC2CCCO2)c2c[nH]c3ccccc23)c1", "note": "(stereo not given)", "max response": "-2.27%"}
{"smiles": "Cc1ccc2c(c1)c1ncnc(N3CCc4ccccc4C3)c1n2C", "max response": "42.1% (active)"}
{"smiles": "O=C(c1ccc2nc(N3CCOCC3)sc2c1)N1CCN(c2ccc(Cl)cc2)CC1", "max response": "1.7%"}
{"smiles": "CCN(C(=O)Cc1c(C(=O)O)n(CC)c2ccccc12)c1ccccc1C", "max response": "-1.37%"}
{"smiles": "COc1ccc(-c2onc(C)c2-c2ccc3c(c2)OCCO3)c(O)c1", "max response": "-1.9%"}
{"smiles": "COc1ccc(C(CNC(=O)COc2ccc([N+](=O)[O-])cc2)N2CCCCC2)cc1", "note": "(stereo not given)", "max response": "-2.15%"}
{"smiles": "Cc1cc(/C=N/NC(=O)CC2(C)OCCO2)c(C)n1-c1ccc(Cl)c(Cl)c1", "max response": "-1.92%"}
{"smiles": "COc1ccc(S(=O)(=O)NCCOc2ccccc2)cc1F", "max response": "-4.53%"}
{"smiles": "O=C(Nc1nc(-c2ccncc2)cs1)C1COc2ccccc2O1", "note": "(stereo not given)", "max response": "-3.21%"}
{"smiles": "Cc1c(CCOC(=O)CC23CC4CC(CC(C)(C4)C2)C3)sc[n+]1Cc1ccc([N+](=O)[O-])cc1", "max response": "-3.94%"}
{"smiles": "COc1cccc(CNC(=O)CN(C)S(=O)(=O)c2ccc3c(c2)c(=O)n(C)c(=O)n3C)c1", "max response": "-2.54%"}
{"smiles": "O=C(CO/N=C/c1ccccc1O)NNC(=O)c1ccccc1Cl", "max response": "-2.64%"}
{"smiles": "COc1ccc(S(=O)(=O)Nc2cccc3cccnc23)c(N)c1", "max response": "23.5%"}
{"smiles": "CCCOc1ccc(NC(=O)CC2C(=O)N(C)C(=S)N2Cc2ccc3c(c2)OCO3)cc1", "note": "(stereo not given)", "max response": "-2.42%"}
{"smiles": "CCCSc1nsc(N)n1", "max response": "22.8% (active)"}
{"smiles": "CCCCC(=O)Nc1cc(C)c2c(=O)oc3ccccc3c2n1", "max response": "10.7%"}
{"smiles": "Cc1ccc(C)c(NC(=O)CSc2nc3c(oc4ccccc43)c(=O)n2-c2ccccc2)c1", "max response": "0.718%"}
{"smiles": "COc1ccc(C)cc1NC(=O)c1ccc(-c2ccc(C(C)=O)cc2)o1", "max response": "16%"}
{"smiles": "COc1ccc(NC(=O)CS(=O)(=O)c2ccccc2)cc1", "max response": "26.3% (active)"}
{"smiles": "CCc1ccc(NC(=O)CN2C(=O)CSC2=O)cc1", "max response": "24.5% (active)"}
{"smiles": "CC(C)c1ccc(-c2noc(C3CCCN(S(C)(=O)=O)C3)n2)cc1", "note": "(stereo not given)", "max response": "39.9% (active)"}
{"smiles": "C/C(=N\\NS(=O)(=O)c1cccc([N+](=O)[O-])c1)c1cc2ccccc2o1", "max response": "1.29%"}
{"smiles": "Cc1nn(C(C)(C)C)c(OC(=O)CC(C)C)c1S(=O)(=O)c1ccccc1", "max response": "9.13%"}
{"smiles": "CC(C)(C)C(=O)c1cnc(Nc2ccccc2)s1", "max response": "44.2% (active)"}
{"smiles": "O=C(CNC(=O)c1cc2c(s1)CCC2)Nc1ccccc1Br", "max response": "28.4% (active)"}
{"smiles": "CCOCN(C(=O)Cn1c(C(C)O)nc2ccccc21)c1c(C)cccc1CC", "note": "(stereo not given)", "max response": "-4.33%"}
{"smiles": "COc1ccc(C(=O)OCC(=O)Nc2cccc(C(C)=O)c2)cc1OC", "max response": "9.48%"}
{"smiles": "Cc1ccc2nc(-c3ccccn3)cc(C(=O)Nc3ccc4c(c3)OCO4)c2c1", "max response": "20.8%"}
{"smiles": "COC(=O)CC1=NN(c2ccccc2)C(=O)C1", "max response": "-2%"}
{"smiles": "Cc1cc(NC(=O)CCC(=O)N(Cc2ccccc2)C(C(=O)NC2CCCC2)c2ccc(C)o2)no1", "note": "(stereo not given)", "max response": "-2.01%"}
{"smiles": "Cc1noc(C)c1S(=O)(=O)Nc1ccc(C(=O)N2CCN(c3ccc(F)cc3)CC2)cc1", "max response": "11.8%"}
{"smiles": "Cc1cccc([C@@H]2[C@@H]3C(=O)N(C)C(=O)[C@@H]3[C@@H]3C(=O)Nc4ccccc4C(=O)N23)c1", "max response": "1.14%"}
{"smiles": "COc1ccccc1C(=O)Nc1ccc(OCc2nnc3c4ccccc4c(C)nn23)cc1", "max response": "1.98%"}
{"smiles": "O=C(NC1CCCCC1)C1CCC(CNS(=O)(=O)c2ccccc2)CC1", "note": "(stereo not given)", "max response": "-1.26%"}
{"smiles": "CC(C)CN(CC(C)C)CC(O)CN(c1ccccc1)S(=O)(=O)c1ccccc1[N+](=O)[O-]", "note": "(stereo not given)", "max response": "3.27%"}
{"smiles": "COc1ccc(S(=O)(=O)N2CCN(c3ccc(F)cc3)CC2)cc1-c1noc(C)n1", "max response": "10.5%"}
{"smiles": "CSc1ccccc1N1CCN(CCCCCC(=O)NC2CCCc3ccccc32)CC1", "note": "(stereo not given)", "max response": "-7.34%"}
{"smiles": "Cc1ccc2nc(SCC(=O)NC3CCCC3)[nH]c2c1", "max response": "-3.78%"}
{"smiles": "Cc1ccc(C2CCN(C(=S)Nc3cccc(Cl)c3)C2)cc1", "note": "(stereo not given)", "max response": "23.2% (active)"}
{"smiles": "COc1ccc2[nH]c(=O)c(CN(Cc3cccnc3)S(=O)(=O)c3ccccc3F)cc2c1", "max response": "-2.1%"}
{"smiles": "Oc1ccc(N2CCN(C(=S)NCc3ccccc3)CC2)cc1", "max response": "-5.44%"}
{"smiles": "Cc1cc(C)nc(N2CCC(C(=O)Nc3ccc4c(c3)OCCO4)CC2)n1", "max response": "11.4%"}
{"smiles": "Cc1ccc(COc2ccc(C(=O)NN)cc2)cc1", "max response": "15.8%"}
{"smiles": "Cn1c2c(c(=O)n(C)c1=O)C(c1cccc([N+](=O)[O-])c1)Nc1ccccc1O2", "note": "(stereo not given)", "max response": "-1.06%"}
{"smiles": "Cc1ccc(NC(=O)c2cccs2)cc1S(=O)(=O)N(C)C", "max response": "17.7% (active)"}
{"smiles": "O=C(Nc1n[nH]c(C(F)(F)F)n1)c1cccs1", "max response": "-2.4%"}
{"smiles": "O=C(Nc1ccn(Cc2ccccc2)n1)c1n[nH]c([N+](=O)[O-])c1Cl", "max response": "47.7% (active)"}
{"smiles": "CN(C)c1nc(Nc2ccc(Cl)c(Cl)c2)nc(N(C)C)n1", "max response": "1.57%"}
{"smiles": "O=C(Nc1cccc2ccccc12)N1CCN(Cc2ccc3c(c2)OCO3)CC1", "max response": "-0.788%"}
{"smiles": "COc1ccc(-c2cc(=O)oc3cc(OCC(=O)N(C)C4CCS(=O)(=O)C4)ccc23)cc1", "note": "(stereo not given)", "max response": "3.93%"}
{"smiles": "CC(=O)Nc1ccc(-c2cn3cccnc3n2)cc1", "max response": "25.4% (active)"}
{"smiles": "Cc1ccc(C(=O)OC(C)CN2CCOCC2)cc1", "note": "(stereo not given)", "max response": "16.8%"}
{"smiles": "COc1ccccc1N1CCN(C(=O)c2ccc(Cl)c(S(=O)(=O)N3CCCC3)c2)CC1", "max response": "1.2%"}
